# Measurements from publication PMC4336329 (PLoS ONE, 2015).
# The campaign covered roughly 310,000 compounds. About 14,000 (4.5%) showed an effect of 50% or more. Effects have a minus sign here. Only a selection was taken, and strong results are over-represented in it overall.
# Target: human ether-à-go-go-related gene (hERG) potassium channel (human, UniProt Q12809)
# Assay: primary screen, population patch clamp on CHO cells stably expressing hERG; higher = less effect of the substance
# 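Also: peak tail current of the secondary pulse compared with the same well before compound.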
# Chain of human ether-à-go-go-related gene (hERG) potassium channel (Q12809 whole entry, looked up): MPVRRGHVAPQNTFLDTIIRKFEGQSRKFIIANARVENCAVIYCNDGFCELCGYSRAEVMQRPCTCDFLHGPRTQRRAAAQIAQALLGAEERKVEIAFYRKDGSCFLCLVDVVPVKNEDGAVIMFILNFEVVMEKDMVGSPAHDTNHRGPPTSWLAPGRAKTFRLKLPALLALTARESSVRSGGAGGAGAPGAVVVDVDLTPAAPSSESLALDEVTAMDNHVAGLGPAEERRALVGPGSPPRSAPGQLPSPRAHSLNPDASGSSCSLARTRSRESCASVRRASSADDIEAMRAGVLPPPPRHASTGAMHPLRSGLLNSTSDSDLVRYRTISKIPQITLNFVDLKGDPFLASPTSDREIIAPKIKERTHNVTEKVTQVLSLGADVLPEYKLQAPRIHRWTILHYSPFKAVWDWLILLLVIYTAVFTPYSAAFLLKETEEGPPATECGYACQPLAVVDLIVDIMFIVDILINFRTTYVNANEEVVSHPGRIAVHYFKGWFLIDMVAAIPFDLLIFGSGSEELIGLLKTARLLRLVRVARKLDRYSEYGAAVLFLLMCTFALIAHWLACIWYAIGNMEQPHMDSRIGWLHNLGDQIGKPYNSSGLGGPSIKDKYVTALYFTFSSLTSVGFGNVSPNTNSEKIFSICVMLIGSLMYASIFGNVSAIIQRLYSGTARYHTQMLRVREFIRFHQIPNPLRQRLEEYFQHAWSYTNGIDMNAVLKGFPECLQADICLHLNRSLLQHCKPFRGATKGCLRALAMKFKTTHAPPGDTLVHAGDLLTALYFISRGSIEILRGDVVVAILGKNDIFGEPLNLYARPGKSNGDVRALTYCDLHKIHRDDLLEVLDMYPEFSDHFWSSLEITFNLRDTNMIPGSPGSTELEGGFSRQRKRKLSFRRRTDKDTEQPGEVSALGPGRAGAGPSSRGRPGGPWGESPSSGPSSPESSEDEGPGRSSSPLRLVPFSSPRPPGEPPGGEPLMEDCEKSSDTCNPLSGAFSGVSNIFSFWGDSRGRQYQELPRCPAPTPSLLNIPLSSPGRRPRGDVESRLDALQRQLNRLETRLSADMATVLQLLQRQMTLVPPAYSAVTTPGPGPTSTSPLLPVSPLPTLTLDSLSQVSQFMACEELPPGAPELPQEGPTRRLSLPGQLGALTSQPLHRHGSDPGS
row,SMILES,"hERG current change (%, negative = inhibition) at 10uM [%]"
1,O=S(=O)(c1ccccc1)c1nc(-c2ccco2)oc1N1CCCCC1,-37.1
2,CN1CCN(c2nc3c(c(=O)[nH]c(=O)n3C)n2Cc2ccc([N+](=O)[O-])cc2)CC1,-59
3,Cc1sc2nc(CN3CCOCC3)nc(N3CCOCC3)c2c1C.O=C(O)C(=O)O,-10.8
4,CCOC(=O)N1CCN(c2nc(-c3ccccc3)c3cc(C)ccc3n2)CC1,-8.98
5,CCCCn1c(N)c(N(CC(C)C)C(=O)c2cccc(S(=O)(=O)N3CC(C)OC(C)C3)c2)c(=O)[nH]c1=O (stereo not drawn),21.6
6,C=CCNC(=O)c1cn(CC)c2cc(N3CCN(C(=O)c4ccco4)CC3)c(F)cc2c1=O,-63.6
7,CC1=C(C(=O)OC(C)C)C(c2ccc(Br)s2)NC(=O)N1 (stereo not drawn),-48
8,Cc1cc(N2CCCC2)nc2ccc(NC(=S)NC(C)C)cc12,-71.6
9,Cc1ccc(C(=O)N/C(=C\c2ccco2)C(=O)NCc2cccnc2)cc1,-65.2
10,CSc1ccc(CNc2ncc(-c3cccc([N+](=O)[O-])c3)n2C)cc1.O=C(O)C(=O)O,-66.4
11,COc1ccccc1CNC(=O)COc1ccc2c(c1)CCC2,-1.2
12,COCCOCC(O)CN1CCN(c2ccc(C)cc2)CC1.O=C(O)C(=O)O (stereo not drawn),-11.2
13,Cc1cccc(Cn2c(N3CCN(CCO)CC3)nc3c2c(=O)[nH]c(=O)n3C)c1,-23.5
14,CC1CCCN(C(=O)CSc2nnc3ccccn23)C1 (stereo not drawn),4.63
15,COc1cc(CN2CCCC(CO)(Cc3ccccc3C)C2)cc2c1OCO2 (stereo not drawn),-27.9
16,COc1c(C)cccc1C(=O)NCc1ccc2c(c1)OCO2,-2.64
17,Cc1ccc2c(Cl)c(C(=O)NCC3CCCO3)sc2c1 (stereo not drawn),-12.8
18,c1coc(CSc2ncnc3c2oc2ccccc23)c1,13.9
19,COc1ccc(OC)c(N2C(=O)NC(=O)C3(Cc4cc(C)ccc4N(C)C3)C2=O)c1 (stereo not drawn),-5.52
20,CCN(Cc1ccccc1)Cc1cccc([N+](=O)[O-])c1,-23.5
21,Brc1ccc2ncnc(NCc3ccccc3)c2c1,-10.3
22,OCCC1CN(Cc2cnc(N3CCCC3)s2)CCN1C1CCCC1 (stereo not drawn),-7.38
23,Clc1ccc(-c2nc3cnccn3c2Nc2ccc3c(c2)OCO3)cc1,-18.4
24,Cc1oc(-c2ccccc2F)nc1CN1CCC(C(=O)NCCC2=CCCCC2)CC1,-71.8
